Screening data (PubChem BioAssay)
Shown are actives, neighbours in structure and some others; about 10% of the full set was active somewhere.
GLS inhibitor: qHTS for Inhibitors of Glutaminase (GLS); Potency, µM (titrated, usually from 45.5 µM), for inactives: at the highest dose activity change, negative = inhibition, actives largely listed as inhibitors; actives 0.21% (n = 410,000); GLS enzymatic activity, qHTS titration; AID 624170, 2012; Glutaminase kidney isoform, mitochondrial (Homo sapiens), O94925; further: on the % scale 0 is the no-effect control and ±100 the full control effect
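Coupled fluorescence readout: glutamate oxidase/HRP/Amplex Red detect glutamate formed by hKGA from L-glutamine (1 mM solution added). Buffer 45 mM KH2PO4 pH 8.2, 0.02% Tween-20; reads at t0 and 30 min RT.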
HP1b binding inh: HTS for Inhibitors of HP1-beta Chromodomain Interactions with Methylated Histone Tails; Potency, µM (highest dose often 114 µM), for inactives: top-dose activity change, negative = inhibition, most hits filed as inhibitors; Chromobox protein homolog 1 (Homo sapiens), P83916; AID 540317, 2011; actives 0.56% (n = 390,000); AlphaScreen HP1-beta / biotin-H3K9me3 peptide binding; further: nearly all actives have a fitted effect of over 70% in size
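HP1-beta protein (50 nM final) preincubated 30 min at room temperature with biotinylated H3(1-18)K9me3 peptide (50 nM) in PBS pH 7.4, 0.01% Tween-20, then compound added for 30 min. AlphaScreen streptavidin donor/nickel chelate acceptor beads (10 ug/mL final), 30 min dark, luminescence read.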
JMJD2A Tudor inh: qHTS Assay for Inhibitors of JMJD2A-Tudor Domain; Potency, µM (highest dose often 114 µM), without a hit: at the top dose activity change, negative = inhibition, usual class: inhibitors; actives 4.4% (n = 390,000); AID 504339, 2011; AlphaScreen JMJD2A-Tudor / H3K4me3 peptide binding; further: on the % scale 0 is the no-effect control and ±100 the full control effect; nearly all actives have a fitted effect of over 50% in size
Target sequence (O75164 whole entry, looked up, the tested form may be a part): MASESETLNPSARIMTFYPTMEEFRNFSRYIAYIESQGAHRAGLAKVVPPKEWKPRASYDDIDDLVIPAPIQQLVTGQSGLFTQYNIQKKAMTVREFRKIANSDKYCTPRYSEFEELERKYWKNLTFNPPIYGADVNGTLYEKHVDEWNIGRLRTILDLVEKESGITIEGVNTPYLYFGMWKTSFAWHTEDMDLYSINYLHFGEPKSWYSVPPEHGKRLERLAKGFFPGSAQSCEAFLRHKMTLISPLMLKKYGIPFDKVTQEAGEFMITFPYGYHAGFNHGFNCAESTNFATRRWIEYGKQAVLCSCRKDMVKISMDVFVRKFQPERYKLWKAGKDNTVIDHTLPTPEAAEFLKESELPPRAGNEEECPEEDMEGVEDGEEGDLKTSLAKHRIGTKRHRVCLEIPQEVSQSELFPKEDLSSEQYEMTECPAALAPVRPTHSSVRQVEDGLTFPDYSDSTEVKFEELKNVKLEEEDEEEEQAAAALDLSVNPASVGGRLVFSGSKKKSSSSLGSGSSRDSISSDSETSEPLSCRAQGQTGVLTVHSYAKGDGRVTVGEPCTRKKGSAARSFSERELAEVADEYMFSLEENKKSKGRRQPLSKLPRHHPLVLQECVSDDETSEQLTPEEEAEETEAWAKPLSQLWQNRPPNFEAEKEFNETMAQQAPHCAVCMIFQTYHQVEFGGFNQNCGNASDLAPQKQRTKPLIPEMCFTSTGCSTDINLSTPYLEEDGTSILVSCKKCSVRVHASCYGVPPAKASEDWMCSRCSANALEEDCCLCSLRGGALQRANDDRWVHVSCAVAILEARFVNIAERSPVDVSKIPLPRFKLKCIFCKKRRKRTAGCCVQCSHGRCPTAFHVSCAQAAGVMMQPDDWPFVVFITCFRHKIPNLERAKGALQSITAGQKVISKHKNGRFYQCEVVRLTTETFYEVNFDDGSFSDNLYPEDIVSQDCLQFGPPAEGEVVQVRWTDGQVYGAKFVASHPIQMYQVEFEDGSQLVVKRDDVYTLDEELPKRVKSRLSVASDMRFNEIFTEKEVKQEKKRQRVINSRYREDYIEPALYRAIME
G9a block: qHTS Assay for Inhibitors of Histone Lysine Methyltransferase G9a; G9a H3K9 monomethylation, AlphaScreen, 2 h; Potency, µM (top dose mostly 102 µM), for inactives: at the top dose activity, negative = inhibition, usual class: inhibitors; Histone-lysine N-methyltransferase EHMT2 (Homo sapiens), Q96KQ7; actives 8.8% (n = 350,000); further: on the % scale 0 is the no-effect control and ±100 the full control effect; nearly all actives have a fitted effect of over 75% in size
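Compounds were preincubated with 20 nM G9a for 15 min, after which biotinylated H3K9 peptide (500 nM) and SAM (20 uM) started a 2 h room-temperature reaction. Monomethylated product was quantified by antibody-based AlphaScreen chemiluminescence.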
BAZ2B inh: qHTS Assay for Inhibitors of BAZ2B; Bromodomain adjacent to zinc finger domain protein 2B (Homo sapiens), Q9UIF8; Potency, µM (doses to about 114 µM), for the others: at the highest dose activity change, negative = inhibition, actives largely listed as inhibitors; actives 4.4% (n = 360,000); AlphaScreen BAZ2B-H3K14Ac peptide displacement; AID 504333, 2011; further: on the % scale 0 is the no-effect control and ±100 the full control effect; nearly all actives have a fitted effect of over 60% in size
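AlphaScreen luminescence quantifies BAZ2B engagement of H3K14Ac peptide; the protein and biotinylated peptide are both at 50 nM final, buffer PBS pH 7.4 with 0.01% Tween-20, all steps at room temperature.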
* hit, by the source's call; ? = inconclusive; / = not tested or not shown; ! = repeats disagree; [ ] = dose if it differs, or a comment. The call rests on the fitted dose curve; in most records, active means well fitted curve in the direction sought with a large enough effect; inconclusive means small, poorly fitted or top-dose-only effect, or another doubt; inactive means no such curve, though single readings can be large; an effect the other way counts as inactive or inconclusive. Potency means the concentration at half of the fitted maximal effect.

SMILES	GLS inhibitor	HP1b binding inh	JMJD2A Tudor inh	G9a block	BAZ2B inh
Cc1ccc2c(c1)NC(=O)C(CC(=O)NCCCN1CCc3ccccc3C1)O2 (stereo unspecified)	6.8%	15.1%	-35.9%	50.1µM*	-3.8%
Cc1nc(Nc2nc3ccccc3o2)nc2c1CCC2	1.2%	5.5%	10µM*	?	/
C=CCNc1oc(-c2cccc(F)c2)nc1C#N	-2.3%	?	44.7µM*	/	/
O=C(O)CN1C(=O)/C(=C\c2ccccc2OCc2ccc(F)cc2)SC1=S	35.4%	-10.5%	?	50.1µM*	-33.8%
CN(c1nnc(NC(=O)Nc2ccc(Br)cc2)s1)C1CCCCC1	-7.4%	36.8%	-1.3%	?	-4.8%
O=C1/C(=C/c2cccc(Cl)c2)SC(=S)N1CCC(=O)N1CCCCC1CCO (stereo unspecified)	11.5%	22.0%	-10.5%	/	28.2µM*
O=C(O)C1=C(C(=O)O)C2C=CC1C2	-18.4%	-10.7%[57 µM]	89.1µM*	/	/
CC(C)(CN1CCCC1)NS(=O)(=O)c1ccc(Cl)cc1	8.9%	0.2%	0.0%	4.6%[12.7 µM]	5.5%
C#CCOCCOCCOCCNc1nc(N2CCOCC2)nc(N2CCN(C(=O)[C@H]([C@@H](C)CC)n3cc([C@@H](N)CO)nn3)CC2)n1	-0.3%	?	-26.2%	?	-26.8%
CCOC(=O)N1CCc2c(sc(NCc3sccc3C)c2C(=O)Nc2cc(Cl)ccc2OC)C1	-14.3%	-23.7%	?	3.55µM*	-36.3%
CCc1ccc(NC(=O)c2ccc3c(c2)N(Cc2ccc(C)cc2)CCS3)cc1	1.1%	39.4%	-12.3%	-49.0%[59 µM]	-3.9%
Cc1ccccc1C(=O)Nc1cc2c(cc1N1CCOCC1)n(C)c(=O)n2C	29.5%	7.0%	-16.4%	-22.2%[59 µM]	50.1µM*
COCc1ccccc1C1=CC(=O)C[C@H](c2ccc(OC)cc2)C1	0.8%	83.2%	-7.9%	-1.2%[2.33 µM]	-0.7%
CSc1ncc(C(=O)NCc2ccc(Cl)cc2)c(C(F)(F)F)n1	1.4%	33.8%	8.9%	2.8%[59 µM]	6.4%
O=c1c2[nH]c3ccsc3c2cnn1Cc1ccccc1F	/	/	-2.7%	/	/
Cc1ccc(S(=O)(=O)N2CCN(Cc3ccccc3)CC2)s1	-7.6%	36.9%	3.0%	?	8.8%
COc1ccccc1OCCOc1ccc(/C=C2/C(=N)N3OC(C)=CC3=NC2=O)cc1OC	8.0%	11.1%	-36.0%	70.8µM*	-26.3%
CCOC(=O)c1c(C)[nH]c(/C(C)=N/O)c1C	18.1%	-10.4%	-15.9%	12.8%[12.7 µM]	?
CC(=O)Nc1ccc(N2C(=O)CC(N3CC(C)OC(C)C3)C2=O)cc1 (stereo unspecified)	4.5%	52.8%	-12.6%	22.4µM*	8.1%
c1ccc(CNC2=NCCCC2)cc1	7.7%	?	?	14.1µM*	?
Cc1ccc(CC(=O)Nc2ccc(F)c([N+](=O)[O-])c2)cc1C	-2.0%	35.7%	-12.1%	-2.1%	?
CCCCn1c(SCC(=O)c2ccc(OCC)cc2)nc2cc(S(N)(=O)=O)ccc21	1.1%	-0.1%	?	?	0.4%
CN(CC(=O)Nc1cccc(F)c1)C(=O)/C=C/c1cn(Cc2ccccc2)nc1-c1cccnc1	-7.3%	17.7%	-26.7%	50.1µM*	-9.5%
Cc1ccc(N2C(=O)/C(=C/c3ccco3)SC2=S)cc1	7.8%	-16.0%	?	-16.6%	?
COc1ncnc2c1ncn2CCCNCc1ccccn1	-1.7%	/	/	/	/
SMILES	GLS inhibitor	HP1b binding inh	JMJD2A Tudor inh	G9a block	BAZ2B inh
Cc1ccc(OCC(=O)Nc2ccc(C(N)=O)cc2)cc1	-5.3%	16.6%	17.4%	13.2%	-1.1%
O=C1c2cccc3c(O)ccc(c23)C(=O)N1Cc1ccco1	4.9%	19.9%	-17.2%	39.8µM*	-2.6%
CCCN=C(C)c1c(-c2ccccc2)[nH]n(-c2nc3ccccc3s2)c1=O	3.3%	46.7%	-28.2%[57.1 µM]	?	-6.8%
Cc1ccc(-c2nc3ccccc3s2)cc1NC(=S)NC(=O)/C=C/c1ccco1	3.7%	8.3%	-26.1%	50.1µM*	?
O=C(CN1CCN(Cc2ccccc2)CC1)NNC(=O)c1ccc(Cl)cc1	5.2%	17.2%	-6.1%	50.1µM*	13.0%
O=C1CCCC(=O)C1CS(=O)(=O)c1ccccc1	3.3%	15.7%	-11.9%	3.16µM*	-23.0%
CCCOc1cccc(-c2cc(C(=O)NNC(=S)NCC)c3ccccc3n2)c1	11.7%	-12.0%	-33.6%	-49.4%[12.7 µM]	-7.3%
COc1cc([N+](=O)[O-])cc(/C=N/NC(=O)CSc2ccccn2)c1O	1.3%	24.9%	79.4µM*	/	?
Cn1c(=O)c2[nH]c(SCC(=O)c3ccc(F)cc3)nc2n(C)c1=O	0.8%	24.6%	-7.7%	?	-2.8%
COc1ccccc1NC(=O)C1=C(C)Nc2nc(CCCO)nn2C1c1cccnc1 (stereo unspecified)	20.8%	27.0%	2.8%	50.1µM*	-5.1%
C[C@@H]1CN([C@H](C)CO)C(=O)c2cc(-c3ccc(C(=O)N(C)C)cc3)cnc2O[C@@H]1CN(C)C(=O)c1cccnc1	2.1%	/	/	/	/
CCC(=O)OCCNc1cc(Sc2nc3ccccc3s2)c2nonc2c1[N+](=O)[O-]	?	?	-34.0%	2µM*	-32.5%
O=C(CN1CCN(c2ccccc2F)CC1)NCc1ccccc1	1.1%	21.9%	-13.8%	/	-3.5%
COc1ccc(/C=C(/NC(=O)c2ccccc2)C(=O)N2CCOCC2)cc1OC	2.5%	19.0%	-15.1%	25.3%	36.9%
Cc1ccc(S(=O)(=O)Nc2ccc3nc(-c4cccn4C)[nH]c3c2)cc1	-34.6%	44.7µM*	15.8µM*	-25.1%[12.7 µM]	39.8µM*
CC1=C(C(=O)N2CCCCCC2)CC(CC(=O)NC2CCCC2)C(=O)N1Cc1ccc(C(C)(C)C)cc1 (stereo unspecified)	-4.8%	/	/	/	/
CC(CNCC1CCCO1)COc1cccc2ccccc12 (stereo unspecified)	8.4%	?	1.78µM*	?	?
O=C1CC(c2ccc3c(c2)OCO3)c2cc(O)ccc2O1 (stereo unspecified)	/	/	/	10µM*	/
O=[N+]([O-])c1ccc(Sc2nnnn2-c2ccccc2)c(Cl)c1	-4.7%	?	?	50.1µM*	?
CCCCNC(=O)c1sc2ncccc2c1-n1cccc1	1.3%	17.1%[57 µM]	-4.2%	-28.5%[59 µM]	-13.8%
CC1=C(O)C(=O)C(C2=C(O)C(=O)C(C)=C(O)C2=O)=C(O)C1=O	?	?	0.708µM*	/	/
COc1cc(/C=N/NC(=O)c2ccncc2)ccc1OCC(=O)Nc1ccccc1	12.1%	22.6%	-4.3%	9.1%	-0.5%
COCCN(C(=O)CSc1nc(-c2ccccc2)cn1N)c1c(N)n(Cc2ccccc2)c(=O)[nH]c1=O	13.1%	33.2%	-24.1%	8.91µM*	-2.3%
O=S1(=O)CCN(C2CCCC2)CC1	0.2%	/	/	/	/
